Test results taken from PubChem BioAssay AID492972 (The Scripps Research Institute Molecular Screening Center, 2010).
In all, about 340,000 compounds went through this assay and about 930 (0.27%) were called active. This is one part of a sample in which actives are shown more often than they occur. Values without a mark were called inactive.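 Rule for the calls: active = inhibition above the screen-wide average of all tested compounds plus 3 SD (cut at about 25% in these data); inactive = the rest.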

biological target: Platelet-activating factor acetylhydrolase IB subunit alpha1 (Homo sapiens) (UniProt Q15102); experiment: inhibition of PAF acetylhydrolase 1B subunit 3 – biochemical, fluorescence polarization, human, primary screen (AID 492972); conditions: recombinant PAFAH1B3, FP-rhodamine probe, at 3.39 µM, hits give high values;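 note: 0% = enzyme with DMSO only and 100% = wells lacking PAFAH1B3 protein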
Sequence (Q15102 whole entry, looked up): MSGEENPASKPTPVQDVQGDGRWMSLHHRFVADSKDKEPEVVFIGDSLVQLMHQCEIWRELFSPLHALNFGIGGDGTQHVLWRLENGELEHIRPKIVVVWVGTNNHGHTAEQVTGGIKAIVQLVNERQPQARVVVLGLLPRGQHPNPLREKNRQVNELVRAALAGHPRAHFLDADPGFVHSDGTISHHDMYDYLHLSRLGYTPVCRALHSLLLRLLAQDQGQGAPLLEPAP

Structure (SMILES) | inhibition
Clc1cc(NC2CCCCC2)ncn1 | 6.06%
O=[N+]([O-])c1ccc(N(CCO)Cc2ccccc2)c([N+](=O)[O-])c1 | 4.36%
ON=C1/C(=N\O)CC2(C/C1=N/O)OCCO2 | 32.1% (active)
CN1CCN(/N=C2/C(=O)Nc3ccc([N+](=O)[O-])cc32)CC1 | 1.85%
O=C(NNc1ccccc1Cl)C(O)(c1cccc(C(F)(F)F)c1)c1cccc(C(F)(F)F)c1 | 8.34%
c1ccc(CC2CCN(c3nc4ccccc4n4cnnc34)CC2)cc1 | -2.84%
COc1cccc2c1C(=O)c1c(O)c3c(c(O)c1C2=O)CC(O)(C(C)=NNC(=O)c1ccc(Cl)c(Cl)c1)CC3OC1CC(N)C(O)C(C)O1 (stereo not drawn) | 44.5% (active)
COc1cccc(N(CC(=O)NCCSc2ccccn2)S(C)(=O)=O)c1 | 12.7%
CC(C)(C)NC(=O)NC(=O)CN1CCC(Cc2ccccc2)CC1 | 0.05%
O=C(Nc1nnc(-c2ccccc2)o1)c1cccc(S(=O)(=O)N2CCOCC2)c1 | 4.84%
CCOc1cccc(/C=N/N2C(=O)CSC2=S)c1O | 13.7%
COc1ccc(C(=O)NC(=S)N2CCCCC2c2cccnc2)cc1OC (stereo not drawn) | -1.07%
O=C(COc1ccccc1)Nc1cc2c3c(c1)CC(=O)N3CCC2 | 3.19%
O=Cc1cn(-c2ccccc2)nc1-c1ccccn1 | 0.88%
COc1cccc(Cn2cc(/C=N/NC(=O)c3cc(O)cc(O)c3)c3ccccc32)c1 | 37.5% (active)
COC(=O)Cc1ccc(N(Cc2ccccc2F)S(=O)(=O)c2ccc(Br)cc2)cc1 | 8.61%
CC(C)N(C)C(=O)CCc1nnc(CCc2c[nH]c3ccccc23)o1 | 1.11%
CCOC(=O)CCCNC(=O)COC(=O)c1cc(Br)c(Br)s1 | -2.8%
O=C(Nc1ccc2ccccc2c1)Nc1ccc2snnc2c1 | -10.5%
c1ccc(-c2c[nH]c(-c3ccccc3)c2)cc1 | 3.23%

Structure (SMILES) | inhibition
O=C(Nc1ccc(Br)cc1)C1CCC(=O)N1Cc1ccccc1Cl (stereo not drawn) | 7.1%
COc1ccccc1N1CCN(c2nc(C)cc(=O)[nH]2)CC1 | 9.92%
Oc1cccc(/C=N/Nc2ccc(Cl)nn2)c1O | 55.2% (active)
COc1cccc(C2CC(c3ccccc3)=NN2S(=O)(=O)c2ccccc2)c1OC (stereo not drawn) | 0.58%
CCN(CC)S(=O)(=O)N1CCC(C(=O)NC(C)CCc2ccccc2)CC1 (stereo not drawn) | 9.79%
CNC(=S)N/N=C/c1cn(Cc2ccc(C)cc2)c2ccccc12 | 3.79%
O=c1[nH]cccc1-c1nc2ccccc2n1Cc1ccc(Cl)cc1 | 6.48%
O=C(CCCC(=O)N(CC(=O)NC1CCCC1)Cc1ccccc1Cl)Nc1ccccn1 | 7.22%
CCNC(=O)NNC(=O)C1CC(c2cccs2)=NO1 (stereo not drawn) | 14.9%
Cc1ccc(C)c2[nH]c(=O)c(CCNC(=O)CC(C)C)cc12 | 13.2%
CCOC(=O)C1=C(C)c2ccccc2OC1(C)C(=O)OCC (stereo not drawn) | 2.09%
Cn1cccc1/C=N/NC(=O)c1ccc(OC(F)(F)C(F)F)cc1 | 4.01%
Cc1cc(NC(=O)CCC(=O)N(CC(=O)NCC2CCCO2)c2ccccc2)no1 (stereo not drawn) | -3.62%
N#CC(Cc1cc2ccccc2n1S(=O)(=O)c1ccccc1)OCc1ccccc1 (stereo not drawn) | 4.5%
O=C(Nc1cccc2c1CCCC2)c1ccc(F)cc1 | 7.49%
COc1cc2c(C(=O)N(C)c3cc(Cl)ccc3OC)cn(C)c(=O)c2cc1OC | 6.3%
COc1ccc(C(=O)C(C)OC(=O)c2cccc(S(=O)(=O)Nc3c(C)n(C)n(-c4ccccc4)c3=O)c2)cc1 (stereo not drawn) | 10%
COc1ccc(N2CCN(C(=O)C3CCN(C(=O)c4ccccc4Cl)CC3)CC2)cc1 | -0.01%
CN(CC(=O)Nc1ccc(Cl)cc1)C(=O)CNC(=O)c1ccc2ccccc2c1 | 5.2%
CC(C)CN1CC(C)C(=O)N(c2ccccc2)C1=S (stereo not drawn) | 0.15%

Structure (SMILES) | inhibition
CC(C)C(C(=O)NC1CCCCC1)N(CC1CCCO1)C(=O)CNS(=O)(=O)c1ccc(F)cc1 (stereo not drawn) | 3.67%
O=C1C(Cl)=C(Oc2ccccc2)C(=O)c2ccccc21 | 37.3% (active)
COc1ccc(C(=O)COC(=O)c2ccc([N+](=O)[O-])s2)cc1OC | 33.9% (active)
COCCNC(=O)Nc1ccc2nc(-c3ccco3)c(-c3ccco3)nc2c1 | 26.5% (active)
CN1C(c2ccc(F)cc2)=CS/C1=C(/C#N)c1nnc2n1-c1ccccc1SC2 | 25.7% (active)
COc1ccc(NC(=O)CCCC(=O)c2ccccc2)cc1 | -0.24%
COc1ccc(S(=O)(=O)/N=C2\C=C(NS(=O)(=O)c3ccccc3)C(=O)c3ccccc32)cc1 | -2.66%
Cc1cc(C)n(C(=O)CCNC(=O)c2ccccc2Cl)n1 | -1.83%
CC(=O)Nc1ccc(NC(=O)C2CCCN(S(=O)(=O)c3ccc(Cl)cc3)C2)cc1 (stereo not drawn) | 4.7%
S=C(NCCCc1ccccc1)Nc1ccc(Br)cc1 | 7.28%
Nc1ccc2nc3c(=O)[nH]c(=S)[nH]c3nc2c1 | 48.8% (active)
O=C(O)/C=C/c1ccc(OCCCF)cc1 | 9.5%
CC(C)c1ccc(S(=O)(=O)N2CCN(C(=O)CN3C(=O)NC(C)(c4ccccc4)C3=O)CC2)cc1 (stereo not drawn) | 5.24%
O=C(Nc1nnc(-c2ccc(F)cc2)s1)c1c(F)cccc1Cl | 4.95%
Cc1ccc(-c2cc(C(=O)NCc3cn(C)nc3C)c3cc(Br)ccc3n2)cc1 | -4.68%
O=C(/C=C/c1ccc2c(c1)OCCO2)c1ccc(O)cc1 | -1.41%
COc1ccc(NC(=O)C(Br)C(C)C)cc1 (stereo not drawn) | 3.86%
Cn1ncc(Br)c1C(=O)NC1CCCC1 | 4.81%
